High-throughput results as filed in PubChem.
HT1080NT lethal = kills 2HG-producing HT-1080-NT fibrosarcoma cells | HT-1080-NT fibrosarcoma viability, CellTiter-Glo ATP luminescence, 48 h | Potency, µM (series often up to 46.1 µM), inactives show top-dose activity, negative = less viability, actives largely listed as cytotoxic | 1.6% of 360,000 active;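 further: NT is the 2HG producing partner of a matched IDH1 knockdown line; potency means the concentration at half of the fitted maximal effect; 0% = DMSO-treated cells and -100% = media-only wells without cells; nearly all actives have a fitted effect of over 55% in size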
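HT-1080-NT fibrosarcoma cells (2HG-overproducing), 750 cells/well in RPMI with 5% FBS, dosed after 2 h and incubated 48 h at 37C. CellTiter-Glo luminescence normalized to DMSO and no-cell wells; concentration-response curves fitted and classed.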
TDP1 cell noCPT = qHTS for Inhibitors of human tyrosyl-DNA phosphodiesterase 1 (TDP1): qHTS in cells in absence of CPT. Potency, µM (highest dose often 46.2 µM), for the others: at the top dose activity change, negative = growth inhibition, actives largely listed as inhibitors. DT40 Tdp1-/- hTDP1 cells, no CPT, ATP luminescence, 48 h. 15% of 420,000 active; further: potency means the concentration at half of the fitted maximal effect; nearly all actives have a fitted effect of over 55% in size
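No-CPT arm: Tdp1-/-;hTDP1 DT40 cells (400/well) plus compounds, incubated ≥48 hr at 37 °C. Readout CellTiter-Glo luminescence.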
HT1080 IDH1KD tx = HT-1080 IDH1 knockdown cell toxicity (counter line); HT-1080 IDH1 knockdown viability, ATP luminescence, 48 h; Potency, µM (highest dose often 46.1 µM), for the others: at the highest dose activity, negative = toxicity, usual class: cytotoxic; 2% of 360,000 active; AID 686971;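 further: potency means the concentration at half of the fitted maximal effect; 0% = DMSO wells and -100% = cell-free medium wells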
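Luminescent ATP read-out (CellTiter-Glo, 10 min at room temperature) after 48 h compound exposure at 37 °C gave viability of IDH1-knockdown HT-1080 cells. Activity was normalised to DMSO and cell-free wells, then fitted as concentration-response curves.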
IL-1B inflam inh = inflammasome signaling inhibition, IL-1 beta readout; activity change, % at 57.5 µM; 4.7% of 360,000 active; THP-1 LPS/ATP IL-1B secretion, AlphaLISA, 16 h; stronger effect = lower value; in the data active means activity change below about -50%; inconclusive means mostly about -30% to -49%
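THP-1 cells pretreated 1 hr with compounds (up to 57.5 uM final), then stimulated with LPS (250 ng/mL final) plus ATP (1.25 mM final); secreted IL-1B measured by AlphaLISA after 16 hr, decreased signal indicating inhibition.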
DT40 TDP1 CPT = growth inhibition of DT40 Tdp1-/-;hTDP1 cells with camptothecin (screen for TDP1 inhibitors); chicken DT40 Tdp1-/-;hTDP1 cells + 20 nM CPT, ATP luminescence, 48 h; Potency, µM (titrated, usually from 46.2 µM), for the others: top-dose activity change, negative = growth inhibition, usual class: inhibitors; 12% of 420,000 active; further: potency means the concentration at half of the fitted maximal effect; nearly all actives have a fitted effect of over 55% in size
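Cell growth measured by CellTiter-Glo luminescence after a minimum 48 h, 37 C compound exposure with 20 nM CPT in Tdp1-knockout DT40 cells stably expressing hTDP1, seeded 400/well; qHTS titration format.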
* = called active by the depositor; [ ] = dose if it differs, or a comment. Only some compounds are listed: those with a hit (about 19% of all), similar ones and a draw of the others. Unless noted, the call rests on the fitted dose curve; in most records, active means well fitted curve in the direction sought with a large enough effect; inconclusive means small, poorly fitted or top-dose-only effect, or another doubt; inactive means no such curve, though single readings can be large; an effect the other way counts as inactive or inconclusive. Unless noted, on the % scale 0 is the no-effect control and ±100 the full control effect.

Results for CCOC(=O)c1c(NC(=O)c2cc(OCC)c(OCC)c(OCC)c2)sc2c1CCCCC2 ?
TDP1 cell noCPT: 23µM*; DT40 TDP1 CPT: inconclusive

Results for Cn1cnc([N+](=O)[O-])c1Sc1nc(N)nc2c1ncn2Cc1ccccc1 ?
HT1080NT lethal: 0%; TDP1 cell noCPT: inconclusive; HT1080 IDH1KD tx: -27%; IL-1B inflam inh: -101*; DT40 TDP1 CPT: inconclusive

Results for CC(C#N)Sc1nnc(-c2ccccc2F)n1C1CC1 (centres undefined) ?
HT1080NT lethal: -4%; TDP1 cell noCPT: inconclusive; HT1080 IDH1KD tx: -5%; IL-1B inflam inh: -13; DT40 TDP1 CPT: 4%

What do the screens show for `COc1ccc(-c2nn(-c3ccccc3)cc2/C=N/n2cnnc2)cc1OC`?
HT1080NT lethal: -3%; TDP1 cell noCPT: -28%; HT1080 IDH1KD tx: -1%; IL-1B inflam inh: inconclusive; DT40 TDP1 CPT: -2%

Results for CCOc1ccc(OCC)c(NC(=O)CN2CCN(c3cccc(C)c3C)CC2)c1 ?
HT1080NT lethal: 8%; TDP1 cell noCPT: 23µM*; HT1080 IDH1KD tx: 3%; IL-1B inflam inh: 11; DT40 TDP1 CPT: 16µM*

Results for O=C(COc1ccc(F)cc1)NN1C(=O)CSC1=S ?
HT1080NT lethal: -6%; TDP1 cell noCPT: -27%; HT1080 IDH1KD tx: -1%; IL-1B inflam inh: 0; DT40 TDP1 CPT: 7%

What do the screens show for `COC(=O)C(O)(CC(=O)Nc1cccc(SC)c1)C(F)(F)F` (centres undefined)?
HT1080NT lethal: 5%; TDP1 cell noCPT: -15%; HT1080 IDH1KD tx: 4%; IL-1B inflam inh: 22; DT40 TDP1 CPT: -1%

How did CCOC(=O)C1=C(C)N(CCCC(=O)O)C(=O)NC1c1cccc(OC)c1 (centres undefined) do in these assays?
HT1080NT lethal: 11%; TDP1 cell noCPT: 3%; HT1080 IDH1KD tx: 11%; IL-1B inflam inh: 6; DT40 TDP1 CPT: -3%

What do the screens show for `O=C(O)CSc1cc(NS(=O)(=O)c2cccc([N+](=O)[O-])c2)c2ccccc2c1O`?
HT1080NT lethal: 13µM*; TDP1 cell noCPT: 1.8µM*; HT1080 IDH1KD tx: 18µM*; IL-1B inflam inh: -86*; DT40 TDP1 CPT: 2.3µM*

How did CC(=O)C1=C(O)C(CSCc2ccccc2)N(C)C1=O (centres undefined) do in these assays?
HT1080NT lethal: 2%; TDP1 cell noCPT: inconclusive; HT1080 IDH1KD tx: -1%; IL-1B inflam inh: 17; DT40 TDP1 CPT: -21%

What do the screens show for `COc1ccc(-c2cc(C(=O)Nc3c(C)nn(Cc4ccccc4Cl)c3C)no2)cc1`?
HT1080NT lethal: 2%[9.24 µM]; TDP1 cell noCPT: -22%; HT1080 IDH1KD tx: -21%; IL-1B inflam inh: -11; DT40 TDP1 CPT: -25%

How did O=c1c2cc(Br)ccc2nc(-c2ccc([N+](=O)[O-])cc2)n1O do in these assays?
HT1080NT lethal: -15%; TDP1 cell noCPT: -109%; HT1080 IDH1KD tx: -14%; IL-1B inflam inh: 35; DT40 TDP1 CPT: inconclusive

How did CCOC(=O)CCN(Cc1ccccc1)S(=O)(=O)c1csc(C(N)=O)c1 do in these assays?
HT1080NT lethal: 5%; TDP1 cell noCPT: -16%; HT1080 IDH1KD tx: 6%; IL-1B inflam inh: 7; DT40 TDP1 CPT: -15%

What do the screens show for `COc1cc2nc(N(CCN(C)C)C(=O)c3ccc(S(=O)(=O)N(C)CC4CCCO4)cc3)sc2cc1OC` (centres undefined)?
HT1080NT lethal: -4%; TDP1 cell noCPT: -18%; HT1080 IDH1KD tx: 4%; IL-1B inflam inh: 0; DT40 TDP1 CPT: -9%

How did COc1ccc(C(=O)N2CCC(=O)N(C(CO)Cc3ccccc3)CC2)cc1 (centres undefined) do in these assays?
HT1080NT lethal: 0%; TDP1 cell noCPT: -9%; HT1080 IDH1KD tx: 3%; IL-1B inflam inh: 5; DT40 TDP1 CPT: -28%

What do the screens show for `CCN(CC)C(=O)C1=C(C)N(Cc2ccc(C(C)(C)C)cc2)C(=O)C(CC(=O)NC(c2ccccc2)c2ccccc2)C1` (centres undefined)?
HT1080NT lethal: inconclusive; TDP1 cell noCPT: 12µM*; HT1080 IDH1KD tx: inconclusive; IL-1B inflam inh: inconclusive; DT40 TDP1 CPT: 13µM*

How did O=C(COc1cccc2c1CCNC2=O)Nc1ccc(Cl)cc1 do in these assays?
HT1080NT lethal: -2%; TDP1 cell noCPT: inconclusive; HT1080 IDH1KD tx: -17%; IL-1B inflam inh: -3; DT40 TDP1 CPT: 18µM*

Results for CCNC(=O)/C=C1\NC(C)(C)Cc2c1ccc1ccccc21 ?
HT1080NT lethal: inconclusive; TDP1 cell noCPT: 21µM*; HT1080 IDH1KD tx: -3%[9.24 µM]; IL-1B inflam inh: inconclusive; DT40 TDP1 CPT: inconclusive

How did Cc1cc(N2CCC(C)CC2)nc(NCc2ccccc2)n1 do in these assays?
HT1080NT lethal: -1%; TDP1 cell noCPT: 16µM*; HT1080 IDH1KD tx: 0%; IL-1B inflam inh: -90*; DT40 TDP1 CPT: inconclusive

What do the screens show for `OC[C@H]1O[C@@H](c2nc(-c3ccccc3Br)no2)[C@H](O)[C@@H]1O`?
HT1080NT lethal: 10µM*; TDP1 cell noCPT: 6.5µM*; HT1080 IDH1KD tx: 15µM*; IL-1B inflam inh: 0; DT40 TDP1 CPT: 0.52µM*

What do the screens show for `Cc1ccc(CN(Cc2ccco2)C(=O)COc2cccc(C)c2C)o1`?
TDP1 cell noCPT: 18µM*; DT40 TDP1 CPT: 16µM*

Results for COc1ccc(-n2c(=O)c(-c3cccs3)nc3cnc(N4CCN(C)CC4)nc32)cc1 ?
TDP1 cell noCPT: -18%; DT40 TDP1 CPT: -25%

What do the screens show for `COc1ccccc1N1CCN(C(=O)NCc2cccc(C(F)(F)F)c2)CC1`?
HT1080NT lethal: -18%; TDP1 cell noCPT: inconclusive; HT1080 IDH1KD tx: -2%; IL-1B inflam inh: -8; DT40 TDP1 CPT: 1%

What do the screens show for `CN(CC(=O)Nc1ccc(N2CCOCC2)cc1)C(=O)CC(c1ccccc1)c1ccccc1`?
HT1080NT lethal: -8%; TDP1 cell noCPT: -18%; HT1080 IDH1KD tx: -4%; IL-1B inflam inh: -5; DT40 TDP1 CPT: -17%

How did CSc1ccccc1NC(=O)Nc1cccc(Cl)c1 do in these assays?
HT1080NT lethal: 7%; TDP1 cell noCPT: inconclusive; HT1080 IDH1KD tx: 2%; IL-1B inflam inh: -1; DT40 TDP1 CPT: 16µM*

How did CCCS(=O)(=O)c1nc(S(=O)(=O)c2ccc(C)cc2)c(N2CCN(CC)CC2)s1 do in these assays?
HT1080NT lethal: 10%; TDP1 cell noCPT: -9%; HT1080 IDH1KD tx: -3%; IL-1B inflam inh: inconclusive; DT40 TDP1 CPT: inconclusive

How did COc1ccc(/C(C)=N/Nc2nc3ccccc3nc2C)cc1OC do in these assays?
HT1080NT lethal: -19%; TDP1 cell noCPT: inconclusive; HT1080 IDH1KD tx: inconclusive; IL-1B inflam inh: 8; DT40 TDP1 CPT: inconclusive
